The record followed here is PubChem BioAssay.

Experiment [1] can be described thus: rapamycin-like changes in RPL19A-GFP expression – cell-based, S. cerevisiae, multiplex flow cytometry, primary screen (AID 1862; in the data active = percent of DMSO control GFP below about 86%;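 also: lower values mimic rapamycin by blocking the RPL19A rise seen in DMSO cells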). The conditions noted are these: S. cerevisiae RPL19A-GFP strain, flow cytometry fluorescence, 3 h; at 10 µM; stronger effect = lower value.
Experiment [2] can be described thus: TOR pathway GLN3 branch reporter MEP2-GFP changes – S. cerevisiae, multiplex flow cytometry, primary screen (AID 1867;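 active = GFP response, as percent of the DMSO control, above the screen-wide mean plus 3 SD, about 139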;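 also: median GFP channel fluorescence of barcode-gated MEP2-GFP cells measured by flow cytometry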). As to conditions: S. cerevisiae MEP2-GFP strain, 3 h, at 10 µM, stronger effect = higher value.
Experiment [3] can be described thus: TOR pathway RTG branch CIT2 reporter changes – S. cerevisiae, GFP fusion, multiplex flow cytometry, primary screen (AID 1870;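 active = percent response above a set limit, the screen-wide mean plus 3 SD, cut at about 130% in these data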;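 also: barcoded CIT2-GFP strain pooled with four other GFP strains with rapamycin as positive control; median GFP fluorescence per well over plate mean of DMSO wells so 100% = DMSO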). The conditions noted are these: S. cerevisiae CIT2-GFP expression, 3 h, at 10 µM, stronger effect = higher value.
Experiment [4] in a line: TOR pathway LAP4-GFP level changes – S. cerevisiae, multiplex flow cytometry, primary screen (AID 1873;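 active = GFP signal, as percent of the solvent control, above the screen mean plus 3 SD, about 149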). The conditions noted are these: S. cerevisiae LAP4-GFP expression, 3 h, at 10 µM, stronger effect = higher value.
Experiment [5] can be described thus: yeast AGP1-GFP level changes, GLN3 branch – cell-based, multiplex flow cytometry, S. cerevisiae, primary screen (AID 1887;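 active = GFP signal above the screen-wide mean plus 3 SD, that is over about 124.5% of the solvent control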;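 also: AGP1-GFP fusion strain of S. cerevisiae within a five-strain barcoded multiplex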). The conditions noted are these: 3 h, at 10 µM, stronger effect = higher value. A general note: A flow cytometer gives signals particle by particle.
A short description of experiment [6]: reduced mouse 2C T cell binding to pMHC/ICAM-1 vesicles – MLPCN validation set, flow cytometry, LFA-1/ICAM-1 modulator project, pilot screen (AID 2523;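 active = response below a set limit, under 55% cells CD8-positive and vesicle-bound, and CD8 cells' 90th-percentile brightness under 279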;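 as to vesicle binding response: mean PE anti-B7-1 fluorescence of CD8+ cells relative to row control; 100% = QL9-loaded vesicles with DMSO vehicle in the same plate row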). As to conditions: 2C mouse CD8+ T cells, at 7 µM, stronger effect = lower value; double positive events: measured here: CD8+/vesicle+ event percentage.
Experiment [7] addresses Integrin beta-1 (Homo sapiens) + Integrin alpha-4 (Homo sapiens) (UniProt P13612+P05556). As to the kind of experiment: alpha4beta1 integrin LIBS antibody binding reduction – U937 cells, HUTS-21 mAb, flow cytometry, validation set, VLA-4 allosteric modulator project, pilot screen (AID 2674;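 active = inhibition above 50%, about 3 SD of the validation set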;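 also: antibody binding induced by the VLA-4 ligand LDV present at three times its Kd; 0% = LDV ligand with antibody and no compound and 100% = antibody without LDV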). The conditions noted are these: HUTS-21 LIBS mAb binding, at 6.7 µM, stronger effect = higher value.

Experiment [8] in a line: calorie-restriction mimetic ROS inhibitors, yeast – validation compound set, pilot screen (AID 2706;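 active = superoxide response below 65% of plate, a cut near 3 SD across the whole screen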;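 also: yeast exposed to compound for one week at 30 degrees C before staining; 100% = mean of all compound wells on the same plate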). As to conditions: S. cerevisiae aging, superoxide DHE fluorescence; at 10 µM; stronger effect = lower value.
Experiment [9] deals with Beta-adrenergic receptor kinase 1 (Homo sapiens) (UniProt P25098). As to the kind of experiment: GRK2 binders displacing RNA aptamer, biochemical, validation, human GRK2, bead flow cytometry (AID 488806;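 active = aptamer binding inhibition above 30%, about 3 SD of noise from non-fluorescent compounds; inactive = inhibition at or below 30%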). The conditions noted are these: bead-bound GRK2, FAM-aptamer displacement, at 10 µM, stronger effect = higher value.
For experiment [10], the target named is AP-2 complex subunit beta (Homo sapiens) (UniProt P63010). The experiment is described as follows: beta-arrestin/AP2 interaction blockers – biochemical, validation set, GST-AP2 beads, flow cytometry, pilot screen (AID 504541;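 active = inhibition above 54%, about 3 SD of non-fluorescent compounds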;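 also: AP2 carries R879A mutation and is captured from E. coli lysate; bead-bound FITC arrestin peptide fluorescence measuring arrestin peptide binding to AP2; 0% = DMSO wells and 100% = excess unlabeled arrestin peptide control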). As to conditions: FITC arrestin peptide, at 10 µM, stronger effect = higher value.
AP-2 complex subunit beta (Homo sapiens), sequence (P63010 whole entry, looked up, one chain of several): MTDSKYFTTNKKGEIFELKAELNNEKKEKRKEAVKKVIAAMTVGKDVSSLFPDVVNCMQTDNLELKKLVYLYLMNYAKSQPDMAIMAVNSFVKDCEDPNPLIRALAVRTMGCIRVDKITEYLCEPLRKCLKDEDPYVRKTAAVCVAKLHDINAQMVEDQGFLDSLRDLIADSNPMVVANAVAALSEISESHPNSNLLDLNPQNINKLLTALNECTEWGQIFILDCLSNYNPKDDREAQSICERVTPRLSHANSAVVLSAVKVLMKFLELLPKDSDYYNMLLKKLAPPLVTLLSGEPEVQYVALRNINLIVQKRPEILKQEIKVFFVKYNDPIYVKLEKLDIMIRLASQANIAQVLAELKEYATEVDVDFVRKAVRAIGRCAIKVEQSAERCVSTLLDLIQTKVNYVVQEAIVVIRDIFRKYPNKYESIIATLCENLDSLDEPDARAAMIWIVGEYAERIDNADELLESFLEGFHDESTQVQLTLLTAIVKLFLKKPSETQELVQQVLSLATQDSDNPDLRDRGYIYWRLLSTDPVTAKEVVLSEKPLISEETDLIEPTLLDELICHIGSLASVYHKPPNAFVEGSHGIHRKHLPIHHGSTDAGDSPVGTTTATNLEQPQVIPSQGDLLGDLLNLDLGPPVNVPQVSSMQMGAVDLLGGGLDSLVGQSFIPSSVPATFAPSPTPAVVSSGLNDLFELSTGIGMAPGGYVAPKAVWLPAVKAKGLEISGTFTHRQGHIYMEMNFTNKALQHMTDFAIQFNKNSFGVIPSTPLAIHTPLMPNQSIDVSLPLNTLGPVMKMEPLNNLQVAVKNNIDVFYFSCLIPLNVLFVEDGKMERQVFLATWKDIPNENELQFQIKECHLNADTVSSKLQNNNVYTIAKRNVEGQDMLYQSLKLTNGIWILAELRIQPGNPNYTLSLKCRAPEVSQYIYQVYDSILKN
A short description of experiment [11]: cytosolic pH regulators acting via V-ATPase – S. cerevisiae, pHLuorin, HTS validation (AID 504600; in the data active = response above about 15%;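 also: plate controls were DMSO for no effect and reference compound for full effect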). As to conditions: V-ATPase proton transport, at 10 µM, stronger effect = higher value.
The subject of experiment [12] is anti-desmoglein-3 scFv antibody binding to human DSG3. As to the kind of experiment: blockers of pathogenic pemphigus antibody–desmoglein-3 binding – biochemical, validation compound set, bead-based, flow cytometry, pilot screen (AID 588368;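 active = binding below the plate cutoff, the plate median minus 3 SD, with a reading above zero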;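 also: signal is the median channel fluorescence of bead-bound GFP antibody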). As to conditions: Protein G beads, DSG3-Fc, scFv-GFP binding, at 10 µM, stronger effect = lower value.
Experiment [13] deals with Botulinum neurotoxin type F light chain protease (Clostridium botulinum). The experiment is described as follows: Clostridium botulinum type F light chain protease inhibitors, microsphere substrate cleavage, validation (AID 588459). The conditions noted are these: multiplex microsphere protease substrate cleavage assay, flow cytometry; at 10 µM; stronger effect = higher value.
In experiment [14] the target is Botulinum neurotoxin type A (Clostridium botulinum) (UniProt P0DPI0). As to the kind of experiment: BoNT/A light chain protease inhibitors, biochemical, multiplex microsphere flow cytometry, validation set (AID 588460). As to conditions: at 10 µM, stronger effect = higher value.
Botulinum neurotoxin type A (Clostridium botulinum), sequence (P0DPI0 whole entry, looked up): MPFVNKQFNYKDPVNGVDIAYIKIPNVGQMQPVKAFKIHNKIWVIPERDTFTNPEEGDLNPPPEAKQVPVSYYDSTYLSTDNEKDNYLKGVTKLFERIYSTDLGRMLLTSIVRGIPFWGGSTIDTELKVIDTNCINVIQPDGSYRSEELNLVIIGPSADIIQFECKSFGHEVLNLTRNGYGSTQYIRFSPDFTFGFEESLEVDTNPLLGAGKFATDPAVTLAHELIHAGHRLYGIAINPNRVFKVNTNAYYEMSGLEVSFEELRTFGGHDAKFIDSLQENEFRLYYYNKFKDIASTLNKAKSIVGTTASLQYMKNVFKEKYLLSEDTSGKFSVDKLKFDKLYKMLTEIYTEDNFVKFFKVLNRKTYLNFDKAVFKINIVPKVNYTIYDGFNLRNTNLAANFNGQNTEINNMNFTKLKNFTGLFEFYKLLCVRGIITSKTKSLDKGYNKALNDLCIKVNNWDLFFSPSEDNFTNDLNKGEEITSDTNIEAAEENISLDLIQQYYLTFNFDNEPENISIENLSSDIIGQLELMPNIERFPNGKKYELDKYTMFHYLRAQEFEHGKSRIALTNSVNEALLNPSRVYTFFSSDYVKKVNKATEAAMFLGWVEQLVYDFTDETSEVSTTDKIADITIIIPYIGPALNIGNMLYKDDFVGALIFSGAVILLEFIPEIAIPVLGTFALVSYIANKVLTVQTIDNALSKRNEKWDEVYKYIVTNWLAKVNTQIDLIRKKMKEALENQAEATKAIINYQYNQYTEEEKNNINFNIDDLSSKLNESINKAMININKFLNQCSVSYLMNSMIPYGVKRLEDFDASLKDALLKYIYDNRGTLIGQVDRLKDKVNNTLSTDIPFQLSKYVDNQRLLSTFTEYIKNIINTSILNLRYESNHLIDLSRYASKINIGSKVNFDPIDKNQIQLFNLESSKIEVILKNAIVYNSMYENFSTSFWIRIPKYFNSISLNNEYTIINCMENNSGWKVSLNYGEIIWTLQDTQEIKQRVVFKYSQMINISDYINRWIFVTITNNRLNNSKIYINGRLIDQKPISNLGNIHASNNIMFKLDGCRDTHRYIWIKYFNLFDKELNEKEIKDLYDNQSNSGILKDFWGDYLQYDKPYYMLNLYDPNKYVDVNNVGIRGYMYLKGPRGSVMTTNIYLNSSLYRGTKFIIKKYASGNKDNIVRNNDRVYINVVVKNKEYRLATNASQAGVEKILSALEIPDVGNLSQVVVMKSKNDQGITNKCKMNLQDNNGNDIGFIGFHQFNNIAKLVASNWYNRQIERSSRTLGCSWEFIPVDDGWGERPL
Experiment [15] deals with Lethal factor (Bacillus anthracis) (UniProt P15917). The experiment is described as follows: Bacillus anthracis lethal factor inhibition, microsphere flow cytometry protease assay, validation at 10 µM (AID 588461). The conditions noted are these: multiplex microsphere protease cleavage assay, stronger effect = higher value.
Lethal factor (Bacillus anthracis), sequence (P15917 whole entry, looked up): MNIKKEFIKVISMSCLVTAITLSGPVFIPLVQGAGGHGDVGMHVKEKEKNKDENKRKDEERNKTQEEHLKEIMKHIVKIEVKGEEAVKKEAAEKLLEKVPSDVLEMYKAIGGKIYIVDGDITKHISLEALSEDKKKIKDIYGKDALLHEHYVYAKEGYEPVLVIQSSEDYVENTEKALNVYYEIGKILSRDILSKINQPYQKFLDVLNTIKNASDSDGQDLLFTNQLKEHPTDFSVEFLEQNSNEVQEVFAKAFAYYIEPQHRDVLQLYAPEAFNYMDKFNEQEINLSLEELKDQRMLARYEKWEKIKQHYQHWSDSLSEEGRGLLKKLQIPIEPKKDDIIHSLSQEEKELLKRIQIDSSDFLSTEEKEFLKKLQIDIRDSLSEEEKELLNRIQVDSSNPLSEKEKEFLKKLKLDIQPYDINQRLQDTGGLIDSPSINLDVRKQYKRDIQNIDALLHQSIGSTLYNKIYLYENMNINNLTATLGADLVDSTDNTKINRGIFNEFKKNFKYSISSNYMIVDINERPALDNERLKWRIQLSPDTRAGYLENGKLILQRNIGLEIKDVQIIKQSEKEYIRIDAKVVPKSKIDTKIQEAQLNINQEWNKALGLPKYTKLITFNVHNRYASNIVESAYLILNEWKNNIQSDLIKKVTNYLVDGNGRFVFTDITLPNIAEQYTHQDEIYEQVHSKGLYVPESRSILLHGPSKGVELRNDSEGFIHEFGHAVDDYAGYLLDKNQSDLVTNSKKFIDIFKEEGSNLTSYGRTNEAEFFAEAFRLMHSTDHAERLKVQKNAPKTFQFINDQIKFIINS
Experiment [16] in a line: Nile Red efflux blockade in pump-expressing yeast – validation compound set, multiplex, phenotypic, pilot screen (AID 588506;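 active = efflux inhibition above 0.42, the validation set average plus 4 SD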;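 also: Nile Red retained in cells so higher fluorescence means more efflux inhibition; 0 = negative control wells and 1 = enniatin B 25 µM full block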). As to conditions: S. cerevisiae pump-expressing triplex, Nile Red efflux flow cytometry; at 10 µM; stronger effect = higher value.
The target of experiment [17] is ATP-binding cassette sub-family B member 6 (Homo sapiens) (UniProt Q9NP58). As to the kind of experiment: blockers of ABCB6-driven porphyrin uptake – K562-ABCB6 cells, flow cytometry, validation set, pilot screen (AID 588550;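 active = inhibition above the screen-wide mean plus 3 SD, about 51%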;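 also: 0% = DMSO wells and 100% = benzethonium chloride 70 µM positive control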). As to conditions: K562-ABCB6 porphyrin accumulation, 1 h, at 10 µM, stronger effect = higher value.
Experiment [18] can be described thus: AML differentiation inducers, ER-HoxA9 marrow cells – cell-based, GFP/MAC1 double positive, flow cytometry, validation set, primary screen (AID 588685;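 active = differentiation response of at least 50%, scaled between solvent and reference control, from cells with both markers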;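 also: compound exposure lasts four days before antibody staining and flow analysis; 0% = DMSO wells and 100% = 5 µM fulvestrant positive control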). The conditions noted are these: stronger effect = higher value.
The target in experiment [19] is Beta-2 adrenergic receptor (Homo sapiens) (UniProt P07550). As to the kind of experiment: agonist-induced loss of surface beta2AR – cell-based, FAP fluorogen, flow cytometry, validation set, pilot screen (AID 504459;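 active = percent response above 42, roughly 3 SD of non-fluorescent test compounds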;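 also: agonist-driven loss of surface beta2AR via internalization measured by FAP dye flow cytometry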). As to conditions: Am2.2-beta2AR cells, at 10 µM, stronger effect = higher value.

Inconclusive results are not listed. Calls of active or inactive are those of the source. Unless noted, no rule for the calls is given here.

Integrin beta-1 (Homo sapiens) + Integrin alpha-4 (Homo sapiens), sequence (P05556 whole entry, looked up): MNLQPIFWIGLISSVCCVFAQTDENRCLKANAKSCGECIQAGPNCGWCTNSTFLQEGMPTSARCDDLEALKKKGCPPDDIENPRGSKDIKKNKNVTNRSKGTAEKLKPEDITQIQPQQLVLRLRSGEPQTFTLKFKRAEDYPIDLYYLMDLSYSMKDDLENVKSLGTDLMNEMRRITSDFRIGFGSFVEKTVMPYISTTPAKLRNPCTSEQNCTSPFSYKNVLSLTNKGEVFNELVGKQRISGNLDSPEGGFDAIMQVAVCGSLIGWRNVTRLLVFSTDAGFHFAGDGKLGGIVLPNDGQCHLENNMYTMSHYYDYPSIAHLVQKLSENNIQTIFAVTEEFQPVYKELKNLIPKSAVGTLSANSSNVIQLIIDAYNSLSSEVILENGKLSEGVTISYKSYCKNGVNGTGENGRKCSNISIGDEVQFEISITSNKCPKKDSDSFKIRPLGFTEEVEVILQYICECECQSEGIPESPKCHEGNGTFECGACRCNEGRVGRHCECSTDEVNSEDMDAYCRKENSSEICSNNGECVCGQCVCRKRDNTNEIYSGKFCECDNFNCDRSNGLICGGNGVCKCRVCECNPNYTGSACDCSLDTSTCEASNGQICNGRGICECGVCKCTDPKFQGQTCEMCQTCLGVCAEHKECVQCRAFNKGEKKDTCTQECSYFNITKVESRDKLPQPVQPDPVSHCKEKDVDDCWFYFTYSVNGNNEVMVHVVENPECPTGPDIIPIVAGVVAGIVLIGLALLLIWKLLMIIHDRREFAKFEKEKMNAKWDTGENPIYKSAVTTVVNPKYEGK
Integrin beta-1 (Homo sapiens) + Integrin alpha-4 (Homo sapiens), sequence (P13612 whole entry, looked up): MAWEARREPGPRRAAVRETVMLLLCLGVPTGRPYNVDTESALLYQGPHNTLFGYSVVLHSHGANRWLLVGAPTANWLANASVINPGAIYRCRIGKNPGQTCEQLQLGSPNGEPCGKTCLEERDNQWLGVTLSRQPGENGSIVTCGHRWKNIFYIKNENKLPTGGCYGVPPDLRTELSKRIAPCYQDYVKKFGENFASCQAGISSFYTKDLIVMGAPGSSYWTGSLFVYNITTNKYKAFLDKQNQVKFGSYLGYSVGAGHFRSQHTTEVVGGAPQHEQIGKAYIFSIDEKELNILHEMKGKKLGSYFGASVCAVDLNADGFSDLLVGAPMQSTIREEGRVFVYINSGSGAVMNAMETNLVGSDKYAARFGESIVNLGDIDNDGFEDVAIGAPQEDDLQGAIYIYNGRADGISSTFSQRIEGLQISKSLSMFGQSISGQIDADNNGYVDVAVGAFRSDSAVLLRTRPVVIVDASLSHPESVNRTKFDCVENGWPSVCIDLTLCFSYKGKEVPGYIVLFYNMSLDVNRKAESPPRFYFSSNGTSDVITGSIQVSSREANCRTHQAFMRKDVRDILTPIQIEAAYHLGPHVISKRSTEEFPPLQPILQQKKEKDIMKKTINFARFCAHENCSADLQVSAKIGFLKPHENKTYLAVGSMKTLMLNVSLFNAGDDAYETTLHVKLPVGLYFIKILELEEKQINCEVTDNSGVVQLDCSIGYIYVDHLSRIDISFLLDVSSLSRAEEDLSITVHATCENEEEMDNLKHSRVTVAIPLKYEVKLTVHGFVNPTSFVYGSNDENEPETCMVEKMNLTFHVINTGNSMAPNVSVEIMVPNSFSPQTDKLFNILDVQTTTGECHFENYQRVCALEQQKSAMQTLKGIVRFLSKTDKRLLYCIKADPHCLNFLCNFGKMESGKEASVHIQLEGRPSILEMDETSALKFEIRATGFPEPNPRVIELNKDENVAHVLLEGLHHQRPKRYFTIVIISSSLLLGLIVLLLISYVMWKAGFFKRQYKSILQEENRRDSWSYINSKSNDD

Turning to `C[N+]1(C)CCN(c2ccccc2)CC1`, in experiment [1], the percent of DMSO control GFP is 103% (inactive). In addition, the values for the GFP response vs DMSO in experiment [2] and in experiment [4] were 94.8% (inactive) and 87.3% (inactive), respectively. For the same molecule, the percent response of DMSO control in [3] is 107% (inactive). In addition, the GFP response, % of DMSO in experiment [5] is 96.6% (inactive). Further, the double positive events in experiment [6] was determined as 53.4%. Further, in experiment [6], the vesicle binding response was 172% (inactive). Moreover, the inhibition (in general, the change of the read-out against control, counted positive when it falls) is -1.17% (inactive) in [7]; -8.27% (inactive) in experiment [10]; -7.6% (inactive) in [13]; -1% (inactive) in [14]; -6.3% (inactive) in experiment [15]; 12% (inactive) in experiment [17]. The superoxide response (% of plate) in experiment [8] is 93.3% (inactive). Besides, the aptamer binding inhibition in experiment [9] is 0% (inactive). The response in experiment [11] is 1.95% (inactive). In experiment [12], the binding (% of control) is 100% (inactive). In experiment [16], the efflux inhibition (fraction of control) was -0.2 (inactive). For the same molecule, the differentiation response in experiment [18] is -14.7% (inactive).

For `C[C@H]1CCC/C=C/C2C[C@H](O)CC2[C@H](O)/C=C/C(=O)O1` (stereo partly specified), the percent of DMSO control GFP in [1] was 106% (inactive). Moreover, the GFP response vs DMSO is 111% (inactive) in experiment [2] and 100% (inactive) in experiment [4]. Besides, the percent response of DMSO control in experiment [3] was 99.7% (inactive). Moreover, the GFP response, % of DMSO in experiment [5] is 102% (inactive). This molecule displayed a double positive events in [6] of 62.5%. Further, the vesicle binding response in experiment [6] is 166% (inactive). Also, the inhibition was 0.25% (inactive) in [7]; 4% (inactive) in experiment [13]; -0.8% (inactive) in experiment [14]; 2.7% (inactive) in experiment [15]; 17% (inactive) in experiment [17]. Further, the superoxide response (% of plate) in experiment [8] is 92.8% (inactive). Further, the aptamer binding inhibition in experiment [9] was 1% (inactive). Also, the response is 28.3% (inactive) in experiment [19] and -4.42% (inactive) in [11]. Moreover, the binding (% of control) in experiment [12] was 85.8% (inactive). In experiment [16], the efflux inhibition (fraction of control) is 0.31 (inactive). In addition, the differentiation response in experiment [18] is 32% (inactive).

As for `c1ccc(Cn2ccnc2)cc1`, in [1], the percent of DMSO control GFP was 97.4% (inactive). For the same molecule, the GFP response vs DMSO in experiment [2] was 97.9% (inactive); in experiment [4] it was 99.4% (inactive). For the same molecule, the percent response of DMSO control in experiment [3] is 90% (inactive). The GFP response, % of DMSO in experiment [5] is 98.2% (inactive). The molecule further registered a double positive events in experiment [6] of 63.8%. Moreover, the vesicle binding response in [6] is 185% (inactive). The inhibition was 14.7% (inactive) in [7]; 0.17% (inactive) in experiment [10]; 5.2% (inactive) in experiment [13]; 0.1% (inactive) in experiment [14]; -0.1% (inactive) in [15]; 9% (inactive) in experiment [17]. Also, the superoxide response (% of plate) in [8] is 92.9% (inactive). The aptamer binding inhibition in experiment [9] is 12% (inactive). The response in experiment [11] is 4.53% (inactive). The binding (% of control) in experiment [12] was 97.7% (inactive). Moreover, the efflux inhibition (fraction of control) in experiment [16] is 0.03 (inactive). Also, in [18], the differentiation response was -16.4% (inactive).

In the case of `CC(=O)C1=C(C)OC(N)=C(C(=O)OC(C)C)C12C(=O)Nc1ccccc12` (stereo unspecified), the percent of DMSO control GFP in experiment [1] was 102% (inactive). The GFP response vs DMSO is 105% (inactive) in experiment [2] and 99.4% (inactive) in experiment [4]. For the same molecule, the percent response of DMSO control in experiment [3] was 103% (inactive). Besides, in [5], the GFP response, % of DMSO was 101% (inactive). The molecule further returned a double positive events in [6] of 56.3%. The vesicle binding response in [6] is 194% (inactive). Besides, the inhibition in experiment [7] is 0.69% (inactive); in [10], 0.23% (inactive); in [13], -2.3% (inactive); in [14], -0.1% (inactive); in experiment [15], -1.4% (inactive); in experiment [17], 8% (inactive). In addition, in experiment [8], the superoxide response (% of plate) is 103% (inactive). The aptamer binding inhibition in experiment [9] was 0% (inactive). For the same molecule, the response in experiment [11] was -0.91% (inactive). In experiment [12], the binding (% of control) was 93.8% (inactive). In addition, the efflux inhibition (fraction of control) in experiment [16] is 0.1 (inactive). Also, the differentiation response in [18] is -18% (inactive).
